Assay [1] is described as follows: NCI Yeast Anticancer Drug Screen. Data for the rad50 strain (AID 155).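 Also: 0% = growth of vehicle-only cultures of the same strain.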 Particulars: S. cerevisiae rad50 strain growth inhibition; at 50.0 µM; stronger effect = higher value. A digest of the protocol:
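Growth of the mutant yeast was measured after compound exposure and referenced to vehicle-treated cultures.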

Assay [2] in a line: NCI Yeast Anticancer Drug Screen. Data for the mec2-1 strain (AID 157). The following applies: S. cerevisiae mec2-1 strain, at 50.0 µM, stronger effect = higher value. The procedure, abridged:
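Test agents were screened against the mec2-1 yeast strain, with defined DNA repair or cell cycle alteration. Growth was scored as inhibition against vehicle-only controls.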

Assay [3] is described as follows: NCI Yeast Anticancer Drug Screen. Data for the sgs1 mgt1 strain (AID 161).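 Also: 0% = growth of cultures given vehicle only.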 Particulars: S. cerevisiae sgs1 mgt1 strain, at 50.0 µM, stronger effect = higher value. The procedure, abridged: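 Mutant yeast exposed to compound; growth scored against vehicle-only wells.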
The nature of assay [4]: NCI Yeast Anticancer Drug Screen. Data for the cln2 rad14 strain (AID 165).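 Also: 0% = growth equal to vehicle treated cultures.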 Particulars: S. cerevisiae cln2 rad14 strain, at 50.0 µM, stronger effect = higher value. The procedure, abridged: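 Growth of compound-exposed yeast (cln2 rad14 genotype) measured and expressed as inhibition relative to vehicle.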
Assay [5] is described as follows: NCI Yeast Anticancer Drug Screen. Data for the bub3 strain (AID 167). The following applies: S. cerevisiae bub3 mutant strain, at 50.0 µM, stronger effect = higher value. The procedure, abridged: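 Whole-cell yeast assay. The mutant strain was incubated with compounds, and growth inhibition was determined by comparison with vehicle-treated cells.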
Assay [6] is described as follows: NCI Yeast Anticancer Drug Screen. Data for the mlh1 rad18 strain (AID 175). Particulars: S. cerevisiae mlh1 rad18 strain growth inhibition; at 50.0 µM; stronger effect = higher value. A digest of the protocol:
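In this whole-cell yeast screen, a strain with altered DNA damage repair is challenged with compound, and its growth is measured against matched vehicle-treated controls.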

Experimental findings from PubChem BioAssay (NCI) are described below.

Structures are written as SMILES. Compounds without any hit were thinned out: in the full panel of roughly 79,000, 15% have a hit. A number with no mark means an inactive call. Calls of active or inactive are those of the source. Rule as the data show it: active = growth inhibition above about 70%; inactive = the rest.

As to `CCOC(C)(OCC)c1ccccc1`, the growth inhibition was -9.15% in assay [1]; 20.6% in assay [2]; -2.1% in assay [3]; 23.5% in assay [4]; 8.55% in assay [5]; 29.4% in assay [6].

Take `O=[N+]([O-])c1ccc(N/N=C/c2ccccc2Cl)c([N+](=O)[O-])c1`: the growth inhibition in assay [1] is 15.3%; in assay [2], -9.55%; in assay [3], -1.15%; in assay [4], -22.4%; in assay [5], 9.75%; in assay [6], 27.3%.

Turning to `CCC(c1ccc(CN(C)C)c(O)c1)C(CC)c1ccc(CN(C)C)c(O)c1` (stereo not given), the growth inhibition is 5.7% in assay [1]; 1.35% in assay [2]; -11.4% in assay [3]; -12.9% in assay [4]; -2.55% in assay [5]; 2.75% in assay [6].

Consider `CCC(O)C(CC)CC` (stereo not given), for which the growth inhibition in assay [1] was 13.8%; in assay [2] it was -19.7%; in assay [3], -4.2%; in assay [4] it was 17%; in assay [5] it was -10.2%; in assay [6] it was 14.9%.

As for `O=C1CCC(=O)C(C(=O)CCC(=O)Nc2cccc(Cl)c2)C1` (stereo not given), the growth inhibition in assay [1] was -20.6%; in assay [2], -6.5%; in assay [3], -11.7%; in assay [4] it was 19.8%; in assay [5], 11.9%; in assay [6] it was -4.9%.

With `COC(CC(=O)O)CC(C)CC(C)(C)C` (stereo not given), the growth inhibition is 48.5% in assay [1]; 15.8% in assay [2]; 38% in assay [3]; 18.9% in assay [4]; 24.9% in assay [5]; 40.1% in assay [6].

For the compound `COC(=O)/C(C)=C/C=C/C(OC)C(OC(N)=O)/C(C)=C/C(C)C(O)C(CC(C)CC1=C(N)C(=O)C=C(N)C1=O)OC` (stereo not given), the growth inhibition was 9.4% in assay [1]; 10.3% in assay [2]; -6.8% in assay [3]; 46.9% in assay [4]; 5.9% in assay [5]; -18% in assay [6].

For `CCOc1c(N=Nc2ccccc2OC)c(-c2ccccc2)nn1C(=S)S`, the growth inhibition is 33.4% in assay [1]; 42% in assay [2]; 24.8% in assay [3]; 5.75% in assay [4]; 66.7% in assay [5]; 18.9% in assay [6].

With `O=C(CCCCl)c1ccccc1`, the growth inhibition in assay [1] is 0.75%; in assay [2] it was -4%; in assay [3] it was -18.1%; in assay [4] it was 2.35%; in assay [5], -7.1%; in assay [6], -2.6%.

`O=C(O)c1ccc(C(=O)C2CC(C(=O)O)CCC2S(=O)(=O)O)cc1` (stereo not given): the growth inhibition is -10.1% in assay [1]; 11.8% in assay [2]; -19.8% in assay [3]; -30.6% in assay [4]; -0.4% in assay [5]; 17.1% in assay [6].

As for `CC1=C(O)C(=O)C2C(=O)C1C(C)C2c1ccccc1` (stereo not given), the growth inhibition in assay [1] was -5.45%; in assay [2] it was 3.05%; in assay [3] it was -32.2%; in assay [4] it was -7.6%; in assay [5], -11.6%; in assay [6], -13.9%.

As for `COC(=O)C12CCC(C(=O)OC)(CC1)n1c(=O)n(-c3ccccc3)c(=O)n12`, the growth inhibition in assay [1] is -4.8%; in assay [2], -5.15%; in assay [3] it was -7.7%; in assay [4] it was -16.8%; in assay [5] it was -1.85%; in assay [6], -7.15%.

In the case of `Cc1noc(/N=C/c2ccccc2)c1C`, the growth inhibition is -6.8% in assay [1]; -5.45% in assay [2]; -5.3% in assay [3]; -28.1% in assay [4]; 4.4% in assay [5]; -2.5% in assay [6].

Consider `O=C/C(=C(/Br)I)c1ccccc1`, for which the growth inhibition in assay [1] is 5.25%; in assay [2], 2.85%; in assay [3], 24.9%; in assay [4], 8.7%; in assay [5] it was 8.7%; in assay [6], -27.1%.

For `O=C(COCC(=O)N/N=C/c1ccc(O)cc1)N/N=C/c1ccc(O)cc1`, the growth inhibition in assay [1] is -10.4%; in assay [2] it was 22.2%; in assay [3] it was 31.8%; in assay [4], -11.9%; in assay [5], 18.1%; in assay [6], 26.3%.

Take `CCOC(=O)Cc1nc(Cl)c2c(C)c(C)sc2n1`: the growth inhibition in assay [1] was 29.8%; in assay [2] it was 5.6%; in assay [3], 6.9%; in assay [4], 20.2%; in assay [5], 24.9%; in assay [6], 40.5%.

As for `C=C(C)C(O)C(O)c1c(OC)ccc2ccc(=O)oc12` (stereo not given), the growth inhibition is -3.65% in assay [1]; -4.25% in assay [2]; -50.7% in assay [3]; 14.1% in assay [4]; -5.55% in assay [5]; -4.4% in assay [6].

In the case of `C=CC1C(OC2OC(CO)C(O)C(O)C2O)OC=C(C(=O)OC)C1CC1CC(=O)CC(CCc2ccc(O)cc2)O1` (stereo not given), the growth inhibition is 1.8% in assay [1]; -10.1% in assay [2]; -4.9% in assay [3]; 1.45% in assay [4]; -13.9% in assay [5]; -76.2% in assay [6].

With `O=C(O)c1cncc(-c2ccccc2)c1`, the growth inhibition was 38.2% in assay [1]; 30.7% in assay [2]; 23.4% in assay [3]; 14.1% in assay [4]; 3% in assay [5]; 26% in assay [6].

As to `O=C1CNC(=O)N1`, the growth inhibition in assay [1] is -38.1%; in assay [2] it was 23.8%; in assay [3], 2%; in assay [4], -11.7%; in assay [5], 3.85%; in assay [6], -38.2%.

As for `CN(C)c1nc(NN)c2c(-c3ccccc3)c(-c3ccccc3)oc2n1`, the growth inhibition in assay [1] is 10.2%; in assay [2], 3.9%; in assay [3], 2.3%; in assay [4], 9.35%; in assay [5] it was 20.2%; in assay [6], -11.2%.

As for `CCOC1C(Br)Cn2c(=O)c3cc4ccccc4cc3c(=O)n2C1C` (stereo not given), the growth inhibition in assay [1] is 61.2%; in assay [2], 8.15%; in assay [3], 21.6%; in assay [4] it was 44.3%; in assay [5] it was 33.6%; in assay [6], 33.2%.

For `O=C(/C=C/c1ccc(Cl)c(Cl)c1)c1ccc2ccccc2c1`, the growth inhibition in assay [1] was 28.2%; in assay [2] it was 1.95%; in assay [3] it was -3.7%; in assay [4], -8.6%; in assay [5] it was 11.2%; in assay [6], 20.2%.

Turning to `COc1ccc(C(=O)Nc2ccccc2)cc1`, the growth inhibition in assay [1] is 7.45%; in assay [2], 8.7%; in assay [3], -0.3%; in assay [4], 6.25%; in assay [5] it was -1.2%; in assay [6], -4.65%.

As to `CCOC(=O)C(=O)NC12CC3CC(CC(C3)C1)C2`, the growth inhibition is -16.9% in assay [1]; -17.6% in assay [2]; 1.5% in assay [3]; -4.45% in assay [4]; 24.8% in assay [5]; -8.3% in assay [6].

Turning to `CC(=O)Nc1cc(C)ccn1`, the growth inhibition in assay [1] was 1.2%; in assay [2], 0.6%; in assay [3] it was 10.6%; in assay [4], -35%; in assay [5] it was -2.95%; in assay [6] it was 19.4%.

On to `O=C(CCCCl)CCCCl`, for which the growth inhibition is 12.2% in assay [1]; -10.9% in assay [2]; 21.6% in assay [3]; 12.6% in assay [4]; -3.6% in assay [5]; 19.1% in assay [6].

Consider `COC(=O)c1ccc2c(c1)nnn2C(C)=O`, for which the growth inhibition is -9.55% in assay [1]; -12.7% in assay [2]; -7.25% in assay [3]; -21.9% in assay [4]; 1.7% in assay [5]; 4.65% in assay [6].

For `COc1cccc(/C(C#N)=N/NC(=O)c2nc[nH]c2C)c1`, the growth inhibition in assay [1] is 9.5%; in assay [2], 8.9%; in assay [3], 19.8%; in assay [4], 10.9%; in assay [5] it was 13.1%; in assay [6], 8.95%.

With `COc1ccc(NC(=S)NNC(=O)c2nsc3ccccc23)cc1`, the growth inhibition is 32.5% in assay [1]; 9.85% in assay [2]; 20.8% in assay [3]; 7.35% in assay [4]; -0.8% in assay [5]; -0.15% in assay [6].

For the compound `O=C(O)CC(O)C(F)(F)F` (stereo not given), the growth inhibition in assay [1] was 17.4%; in assay [2], 0.45%; in assay [3], 1.95%; in assay [4] it was 8.65%; in assay [5], 5.3%; in assay [6], 26.5%.

As for `C=C1C(=O)OC2C1CCC1(C)CC(Br)C(=O)C(C)C21` (stereo not given), the growth inhibition is 1.7% in assay [1]; -1.1% in assay [2]; 13.9% in assay [3]; 2.1% in assay [4]; -5.85% in assay [5]; -4.65% in assay [6].

Consider `O=C(COc1ccc(Cl)cc1)N(c1ccccc1)C1CCCCC1`, for which the growth inhibition was 95.9% (active) in assay [1]; 98.3% (active) in assay [2]; 97.5% (active) in assay [3]; 96.2% (active) in assay [4]; 95.2% (active) in assay [5]; 96.9% (active) in assay [6].

For `NC(=O)/C=C/c1cccnc1`, the growth inhibition in assay [1] was 4.6%; in assay [2] it was -0.65%; in assay [3] it was -7.75%; in assay [4] it was -34.1%; in assay [5] it was 11%; in assay [6], 13%.

Consider `CCOC(=O)c1ccc(N2C(C#N)c3ccccc3OC2c2ccccc2O)cc1` (stereo not given), for which the growth inhibition was 5.5% in assay [1]; 2.25% in assay [2]; 15.6% in assay [3]; -19.5% in assay [4]; 1.3% in assay [5]; 21.4% in assay [6].

In the case of `Fc1ccc2nncc(/C=C/c3ccccn3)c2c1`, the growth inhibition was 41.8% in assay [1]; -3.55% in assay [2]; 4.2% in assay [3]; -16.9% in assay [4]; 24.2% in assay [5]; 19.4% in assay [6].

Regarding `O=C(CN=C(CN(c1ccccc1)c1ccccc1)Oc1c(Cl)cc(Cl)cc1Cl)N1c2ccccc2Sc2ccccc21`, the growth inhibition in assay [1] was 4.75%; in assay [2] it was -10.8%; in assay [3] it was 36.5%; in assay [4], -36.2%; in assay [5], -14.7%; in assay [6], 7.8%.

`CN1C(=O)C2CC(=O)N(Cc3ccccc3)C(=O)C2C1=O` (stereo not given): the growth inhibition in assay [1] is 0.5%; in assay [2] it was -16.1%; in assay [3] it was -1.05%; in assay [4] it was 9.3%; in assay [5], -5.4%; in assay [6] it was -1.35%.

On to `CC(=O)c1ccc(N=NN2CCCC2)cc1`, for which the growth inhibition in assay [1] is 30.2%; in assay [2], 8.35%; in assay [3], 17.1%; in assay [4], 31.4%; in assay [5], 34.2%; in assay [6], 2.7%.

Turning to `COC(=O)[C@@H]1CCC(/C(C#N)=C2/CC[C@@H](C(=O)OC)N2)=N1`, the growth inhibition in assay [1] is 8.45%; in assay [2] it was 12.6%; in assay [3] it was 1.2%; in assay [4], -5.1%; in assay [5], 13.2%; in assay [6], 11.1%.
